Source: PubChem
Only some compounds are listed: those with a hit (about 5.6% of all), similar ones and a draw of the others.
Cardio protect: myocardial damage modulation in H9c2 cells; AID 588492; 0.63% of 360,000 active; H9c2 cardiomyocytes, H2O2 injury protection, ATPLite, 2 h; protection from H2O2 cell death, % at 20 µM;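 active = compounds giving at least 50% protection of heart cells from peroxide-induced death in the single-dose screen, raw or plate-pattern-corrected value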;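 also: 0% = DMSO wells with peroxide and 100% = DMSO wells without peroxide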
PfGluPho inh: PfG6PD (Plasmodium falciparum) enzyme inhibition; PfGluPho enzyme, NADPH resazurin-diaphorase fluorescence; inhibition, % at 20 µM; 0.78% of 350,000 active;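 active = inhibition reaching at least a set limit at 20 µM in the primary screen, cut at about 59% in these data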;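 also: 0% = DMSO wells with substrate and 100% = DMSO wells lacking glucose-6-phosphate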
M18AAP inhibitor: blocks P. falciparum M18 aspartyl aminopeptidase; 1.2% of 290,000 active; inhibition, % at 7.35 µM; recombinant PfM18AAP, H-Glu-NHMec fluorogenic cleavage;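 active = inhibition above the campaign mean inhibition over all tested compounds plus 3 SD, cut at about 28% in these data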;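 also: 0% = plate median of test compound wells and 100% = 2 mM ZnCl2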
ALR H2O2 inh: blocks human ALR sulfhydryl oxidase activity; P55789; purified ALR, DTT oxidation, H2O2 HRP-luminol luminescence; inhibition, % (concentration not given with the values); 3.8% of 290,000 active; AID 485317;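 active = mean replicate inhibition above about 79%, with every replicate also reaching it, limit read from the data; inconclusive = only one of the two criteria met; inactive = mean below limit and not every replicate reaching it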
Target sequence (P55789 whole entry, looked up): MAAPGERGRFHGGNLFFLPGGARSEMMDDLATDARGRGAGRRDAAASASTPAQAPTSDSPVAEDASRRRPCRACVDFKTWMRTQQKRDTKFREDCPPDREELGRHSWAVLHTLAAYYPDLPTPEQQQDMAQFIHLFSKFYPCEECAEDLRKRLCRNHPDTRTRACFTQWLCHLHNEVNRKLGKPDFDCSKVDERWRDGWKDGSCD
PHOSPHO1 inh: inhibitors of human PHOSPHO1 phosphatase | Q8TCT1 | recombinant PHOSPHO1, absorbance phosphatase assay | inhibition, % at 13.3 µM | 1.1% of 290,000 active | AID 1565; in the data active = inhibition above about 60%
Target sequence (Q8TCT1 whole entry, looked up): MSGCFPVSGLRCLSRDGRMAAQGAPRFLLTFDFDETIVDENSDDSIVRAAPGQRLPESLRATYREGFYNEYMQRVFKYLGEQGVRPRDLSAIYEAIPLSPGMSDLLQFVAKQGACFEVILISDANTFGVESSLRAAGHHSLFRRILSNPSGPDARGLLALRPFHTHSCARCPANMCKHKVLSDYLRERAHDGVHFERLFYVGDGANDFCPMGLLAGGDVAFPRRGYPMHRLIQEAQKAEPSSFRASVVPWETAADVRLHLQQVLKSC
* marks the source's active call; other numbers are inactive results; ? = inconclusive; . = not tested or not shown.

SMILES | Cardio protect | PfGluPho inh | M18AAP inhibitor | ALR H2O2 inh | PHOSPHO1 inh
Cc1cc(C)n2nc(C(=O)N/N=C/c3c4ccccc4cc4ccccc34)nc2n1 | 64.2* | -0.4 | -4.4 | -9.4 | 8.4
CC(C)[C@]1(c2ccc(Cl)cc2)ON(c2ccccc2C(F)(F)F)C1=O | . | . | . | -11.0 | .
COc1ccc(N2CCN(C(=O)Cc3ccc(OC)c(OC)c3)CC2)cc1 | 2.8 | 22.3 | 4.7 | 87.9* | 4.6
Nc1ccc(C(=O)N/N=C/c2ccc(N3CCOCC3)s2)cc1 | 0.3 | 5.2 | . | . | .
Cc1ccc(NC(=O)c2cc(S(=O)(=O)N3CCc4ccccc43)cn2C)cc1 | -17.8 | 11.3 | 4.3 | 18.9 | 17.6
COC(=O)c1ccc(N2NC(=O)/C(=C/c3cc(OC)c(OC)c(OC)c3)C2=O)cc1 | -5.0 | -11.7 | 6.4 | . | 28.3
Cc1[nH]nc2c1C(C1CC=CCC1)C(C#N)=C(N)O2 (configuration not stated) | -8.1 | -0.8 | -2.9 | . | 2.8
COc1ccc(NC(=O)C2(C)Cc3c(-c4ccc(N(C)C)cc4)ccnc3O2)cc1 (configuration not stated) | 1.3 | . | . | . | .
CC1=NNC(=O)/C1=C\c1cn(-c2ccccc2)nc1-c1cccs1 | -29.3 | 40.5 | 44.9* | -0.5 | 18.3
COc1ccc(-n2cc(-c3ccc(Cl)cc3)[nH]c2=S)cc1 | -6.6 | -13.9 | -1.0 | -0.8 | 60.0*
CCCCN(CCCC)CCNC(=O)c1cn(C)c2ccc(S(=O)(=O)N3CCCC3)cc2c1=O | -3.3 | -6.2 | 0.5 | -4.7 | 6.9
O=C(NNC(=O)c1cc2cc(Br)ccc2oc1=O)c1ccc(O)cc1O | 76.8* | -20.8 | 15.3 | . | -89.9
CCOC(=O)N1CCC(NC(=O)c2ccc3snnc3c2)CC1 | 1.9 | -17.2 | -0.8 | 97.9* | -6.0
CC(=O)Nc1ccc(C=NNC(=O)c2ccc(NS(=O)(=O)c3cccs3)cc2)cc1 | -5.3 | -5.6 | . | 0.9 | .
Cc1nnc(C)n1/N=C/c1cc(Br)cc(Br)c1O | 77.5* | 31.2 | 7.9 | 22.2 | -55.7
COC(=O)n1c(=S)oc2cc(Cl)ccc21 | . | . | 4.5 | 96.2* | 44.9
CCn1c(-c2ccc3[nH]c(C)c(C)c3c2)n[nH]c1=S | -1.9 | 21.2 | 13.9 | 98.1* | 93.5*
CN(C)Cc1ccc(-c2nc3cccc4c3n2CCNC4=O)cc1 | 53.1* | -4.7 | . | 5.4 | .
Nc1ccc(Sc2ccccc2CC(=O)O)cc1 | . | . | -4.0 | 98.9* | -22.8
CC(=O)N1c2ccc(S(=O)(=O)NCCC(=O)N3CCC(C)CC3)cc2CC1C (configuration not stated) | -3.7 | 5.9 | -2.9 | -1.5 | 47.7
CC(O)/C=C/c1cccc[n+]1C (configuration not stated) | 4.4 | 17.8 | 1.4 | -6.1 | 83.6*
CCC(C)NC(=O)c1ccc(CSc2nc3ccncc3n2Cc2ccc(F)cc2)cc1 (configuration not stated) | 3.5 | 5.2 | -4.4 | 15.2 | -20.9
COc1ccc(NC(=O)c2ccc(S(=O)(=O)N3CC(C)CC(C)C3)cc2)cc1S(N)(=O)=O (configuration not stated) | 0.0 | 6.9 | . | -1.5 | .
COc1ccc(CCNC(=O)CSCC(=O)Nc2ccccc2)cc1OC | -4.1 | -7.8 | -5.7 | -16.7 | -111.4
S=c1sc(SCCOc2ccccc2)nn1-c1ccccc1 | -7.8 | 10.1 | 3.5 | . | 11.6
SMILES | Cardio protect | PfGluPho inh | M18AAP inhibitor | ALR H2O2 inh | PHOSPHO1 inh
Cc1ccccc1CN1C[C@H]2CON(C)[C@H]2C[C@H]1c1cccc(Br)c1 | -18.2 | -5.8 | . | . | .
CC1Oc2ccccc2C=C1/C=N/Nc1ccc(C(=O)O)cc1 (configuration not stated) | 13.3 | -6.7 | -2.2 | 91.6* | 23.7
COc1ccc(NC2CCCN(C(=O)CN3C(=O)c4ccccc4C3=O)C2)cc1OC (configuration not stated) | -5.8 | 44.3 | 7.5 | 98.3* | 27.9
CC1(C)CC2(CC(c3ccc(F)cc3)c3ccc(O)cc3O2)NC(=S)N1 (configuration not stated) | 0.6 | 9.4 | 12.0 | 9.8 | -78.9
CCCCN(C(=O)c1ccc(-c2ccc(Cl)cc2)o1)c1c(N)n(CCC)c(=O)[nH]c1=O | 5.4 | 4.7 | . | -0.5 | .
Cc1nn2c(NCCOCCO)c3c(nc2c1-c1ccccc1)CCCC3 | 3.3 | 1.5 | 0.6 | 86.4* | 32.3
CS(=O)(=O)N1CCN=C1SCc1ccc([N+](=O)[O-])cc1 | -0.3 | 0.2 | 1.8 | 98.6* | -12.6
CC(C)C(CCN1C(=O)c2ccccc2C1=O)c1ccco1 (configuration not stated) | -2.0 | 10.7 | 7.0 | 90.0* | -9.3
CCC(Sc1nc2ccccc2s1)C(=O)Nc1nnc(C)s1 (configuration not stated) | -1.1 | -14.9 | 4.0 | 97.7* | 2.3
Cn1nnnc1SCC(=O)C(C)(C)C | 3.0 | 20.4 | -3.2 | -3.3 | 3.5
CC(OC(=O)CC1CCCCC1)C(=O)Nc1cccc(C#N)c1 (configuration not stated) | -13.6 | -15.5 | . | -0.5 | .
COC(=O)COC(=O)c1ccc(-n2nnnc2SC)cc1 | -2.9 | 1.5 | -0.3 | -13.5 | -16.2
O=C(Cc1ccccc1)Nc1cccc(-c2nnc(-c3ccco3)o2)c1 | -20.1 | 14.7 | -1.8 | 2.9 | 15.3
C/C(=N\Nc1nccnc1Cl)c1ccc(O)cc1 | 7.7 | 22.6 | 5.7 | 93.1* | 35.7
CCc1nc(N[C@@H](Cc2c[nH]c3ccccc23)C(=O)O)c2oc3ccccc3c2n1 | -3.1 | -19.6 | 2.0 | 88.7* | 20.0
COc1ccc(CCNC(=O)CSc2ccc3ccccc3c2)cc1OC | -2.7 | 2.7 | -6.2 | 99.0* | -6.4
COC(=O)c1ccc(-n2cc(-c3ccc(OC)cc3)[nH]c2=S)cc1 | -3.9 | 37.6 | 28.5* | 88.3* | -2.7
COc1cccc(C2c3[nH]c4ccccc4c3C[C@H]3C(=O)N(c4ccccc4C(=O)N4CCC[C@H]4C(=O)O)C(=O)N23)c1 (some centres not stated) | -1.8 | -9.2 | 0.2 | 98.2* | 13.1
O=c1cc(-c2ccc(O)c(O)c2)oc2cc(O)c([C@@H]3O[C@H](CO)[C@@H](O)[C@H](O)[C@H]3O)c(O)c12 | 5.2 | -7.4 | . | 98.6* | .
O=C(COC(=O)CN1CCSC1=O)Nc1ccc(F)cc1Cl | -1.3 | -4.0 | . | -42.7 | .
O=C(NC(=S)Nc1cccc2cc(O)ccc12)c1ccco1 | -4.1 | 28.7 | 6.8 | 94.5* | 16.2
S=c1[nH]nc(COc2ccccc2)n1C1CCCCC1 | -8.6 | 16.4 | 8.0 | 15.0 | 65.5*
COc1ccc(N(Cc2ccccc2)C(=O)OC(C)(C)C)c(C(=O)N(C)OC)c1 | 7.9 | 3.6 | . | -1.4 | .
N#Cc1nc(-c2ccc(F)cc2)oc1NCCN1CCOCC1 | 11.3 | -6.8 | 5.2 | 64.7 | 18.2
COCCN1CCn2c(nc3cc(NC(=O)c4ccc(OC)cc4)ccc32)C1 | 9.0 | 0.2 | -1.9 | -14.7 | 6.4
